For 39 sequences, sensor-assay potency score (higher = more potent) results are on record in the OligoGym collection.
Also: reference of the scale not given here.

The first assay deals with FH. The assay is described as follows: pooled miR-30 sensor sort-seq; sequence = guide strand. The conditions noted are these: shRNA.
Sequence TTTATTAACATGATCGTTGGGA had a sensor-assay potency score (higher = more potent) of 0.847.

Sequence TCATATTTGTCTGAGTTCCTGA registered a sensor-assay potency score (higher = more potent) of 0.043.

Take TTTACATTCATATTTGTCTGAG: the sensor-assay potency score (higher = more potent) was -0.0374.

The next assay addresses FIGF. Described as above. The conditions noted are these: shRNA.
For TTCTGCATAAAAAAGAATCAGA, the sensor-assay potency score (higher = more potent) was -0.887.

Turning to TAATTGAGTATGGATGGCGGGG, the sensor-assay potency score (higher = more potent) is -0.582.

On to TTGGTCTGGATTCACTGTGGTG, for which the sensor-assay potency score (higher = more potent) was -0.724.

The sequence TTGGCAAGCACTTACAACCTGT came in with a sensor-assay potency score (higher = more potent) of -0.889.

As for TTCTTCATCTATAACTTTTAGT, the sensor-assay potency score (higher = more potent) was -0.323.

As to TGCAACAGCCACCACATCGGAA, the sensor-assay potency score (higher = more potent) was -0.975.

In turn, TAATCAGTCATATGACACCTGC showed a sensor-assay potency score (higher = more potent) of -0.697.

On to TTTGTTGCTATCCCATAGCATG, for which the sensor-assay potency score (higher = more potent) was -1.38.

Sequence TTACATTTGTTGCTATCCCATA came in with a sensor-assay potency score (higher = more potent) of -0.837.

TGATCTGCTGTTCAGATCGTTC had a sensor-assay potency score (higher = more potent) of -1.69.

Regarding TTACAGACACACTCGCAACGAT, the sensor-assay potency score (higher = more potent) was -0.443.

Turning to TTCTTTGCCATTCTTCATCTAT, the sensor-assay potency score (higher = more potent) is -0.386.

TACAGACACACTCGCAACGATC: the sensor-assay potency score (higher = more potent) is -1.17.

Turning to TCATCTATAACTTTTAGTGTTT, the sensor-assay potency score (higher = more potent) is -1.04.

In the case of TAGTGTTTCAATGTCATAGAAA, the sensor-assay potency score (higher = more potent) was -1.28.

With TAGAAAGTTGCCGCAAACCTAG, the sensor-assay potency score (higher = more potent) was -0.566.

TAGAAGACATCCATCAATGAAC showed a sensor-assay potency score (higher = more potent) of -1.15.

In turn, TGTTTTACAGACACACTCGCAA registered a sensor-assay potency score (higher = more potent) of 0.505.

Turning to TAGCATGTCAATAGGACAGAGT, the sensor-assay potency score (higher = more potent) was -0.483.

The sequence AAACTTTTGAGCCTCAGCCTGC returned a sensor-assay potency score (higher = more potent) of -0.913.

Take TTCATCTATAACTTTTAGTGTT: the sensor-assay potency score (higher = more potent) is -0.356.

Take ATCTTCGTCAAACATCATGTGT: the sensor-assay potency score (higher = more potent) is -0.944.

For the sequence TTTTTTTTTAACACCTGGGAAA, the sensor-assay potency score (higher = more potent) was -1.2.

As to TTGCACTCAAAGCAACTGCAGT, the sensor-assay potency score (higher = more potent) was -1.07.

The target in the next assay is FILIP1L. The assay is described as above. To be noted: shRNA.
The sequence TAATTTGTGATTGTCGAGGAAG yielded a sensor-assay potency score (higher = more potent) of -0.722.

Sequence TTGCTGTTCATCCACCACCATC returned a sensor-assay potency score (higher = more potent) of -1.76.

The sequence TTAGAGAACCACAAGACTCTGG gave a sensor-assay potency score (higher = more potent) of 0.224.

In the case of TTGAGTTCGGTTATCCTGCAGT, the sensor-assay potency score (higher = more potent) was -0.337.

TTTTTCTTTTATATCTTGCAGC showed a sensor-assay potency score (higher = more potent) of -0.415.

Sequence TATAGTTCATGCACAAACCTTC showed a sensor-assay potency score (higher = more potent) of -0.0966.

In turn, TTTTCTGCTAACTTGTACTTAG registered a sensor-assay potency score (higher = more potent) of -0.314.

With TTACTCTGTAACGTCTCCCTTT, the sensor-assay potency score (higher = more potent) was -0.579.

TTTTTCCACAACTTTGTCCAAC: the sensor-assay potency score (higher = more potent) is -1.3.

In turn, TTGTCTACTGCTTCTGTCTGAA came in with a sensor-assay potency score (higher = more potent) of 0.143.

Consider TTTTTCAACATATTAACTCTTG, for which the sensor-assay potency score (higher = more potent) was -0.558.

TTCTTGATCAATTAGCTTCTTT gave a sensor-assay potency score (higher = more potent) of 0.000192.
